According to PubChem BioAssay (NCATS):
Records with an inconclusive call do not appear. Activity calls are given as the source filed them. Unless noted, calls come from the whole dose curve; as a rule, active = well fitted cell-killing curve with a large enough effect; inconclusive = small, poorly fitted or top-dose-only effect, or effect the other way; inactive = no such curve, though single readings can be large or run the other way.

What was measured:
[1] = Quantitative High-Throughput drug screen in 47 multiple myeloma cell lines against the NCATS MIPE library collection: OCIMY5_PLB cell viability assay (AID 1918988); note: nearly all actives have a fitted effect of over 65% in size; note: potency is the fitted concentration of half-maximal effect
Outline: (§1)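 MIPE 4.0 approved/investigational drugs; 500 cells/well; 48 h 37 °C humidified 5% CO2; CTG luminescence readout; DMSO = 100%, media = 0% viability.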

[2] = Quantitative High-Throughput drug screen in 47 multiple myeloma cell lines against the NCATS MIPE library collection: OPM1_PLB cell viability assay (AID 1918989); note: nearly all actives have a fitted effect of over 40% in size; note: potency is the fitted concentration of half-maximal effect
Outline: as §1

[3] = Quantitative High-Throughput drug screen in 47 multiple myeloma cell lines against the NCATS MIPE library collection: SKMM1_PLB cell viability assay (AID 1919863); details: SKMM1 myeloma viability, CellTiter-Glo ATP, 48 h; viability: stronger effect = lower value; note: nearly all actives have a fitted effect of over 35% in size; note: potency is the fitted concentration of half-maximal effect
Outline: as §1

[4] = Quantitative High-Throughput drug screen in 47 multiple myeloma cell lines against the NCATS MIPE library collection: U266_ATCC cell viability assay (AID 1919864); note: nearly all actives have a fitted effect of over 35% in size; note: potency is the fitted concentration of half-maximal effect;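 for viability (% of DMSO control): 0% = media-only wells without cells and 100% = DMSO-only wells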
Outline: as §1

[5] = Quantitative High-Throughput drug screen in 47 multiple myeloma cell lines against the NCATS MIPE library collection: XG1_PLB cell viability assay (AID 1919866); note: nearly all actives have a fitted effect of over 35% in size
Outline: as §1

[6] = Quantitative High-Throughput drug screen in 47 multiple myeloma cell lines against the NCATS MIPE library collection: UTMC2_PLB cell viability assay (AID 1919868); details: CellTiter-Glo ATP luminescence, 48 h; viability (% of DMSO control): at 45.8 µM (top of the series); note: nearly all actives have a fitted effect of over 55% in size; note: potency is the fitted concentration of half-maximal effect;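 for viability (% of DMSO control): 100% = DMSO-only wells and 0% = media-only wells without cells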
Outline: as §1

[7] = Quantitative High-Throughput drug screen in 47 multiple myeloma cell lines against the NCATS MIPE library collection: PCM6_Riken cell viability assay (AID 1919870); note: nearly all actives have a fitted effect of over 30% in size; note: potency is the fitted concentration of half-maximal effect
Outline: as §1

[8] = Quantitative High-Throughput drug screen in 47 multiple myeloma cell lines against the NCATS MIPE library collection: RPMI8226_ATCC cell viability assay (AID 1919871); note: nearly all actives have a fitted effect of over 30% in size; note: potency is the fitted concentration of half-maximal effect
Outline: as §1

[9] = Quantitative High-Throughput drug screen in 47 multiple myeloma cell lines against the NCATS MIPE library collection: OPM2_DSMZ cell viability assay (AID 1919872); note: nearly all actives have a fitted effect of over 30% in size; note: potency is the fitted concentration of half-maximal effect
Outline: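 Approved and investigational drugs from MIPE 4.0 were added by pin tool to 500 cells per well. After 48 hours at 37C, ATP-based CellTiter-Glo luminescence indicated remaining viability.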

[10] = Quantitative High-Throughput drug screen in 47 multiple myeloma cell lines against the NCATS MIPE library collection: KMS11_JCRBsus cell viability assay (AID 1919873); note: nearly all actives have a fitted effect of over 50% in size; note: potency is the fitted concentration of half-maximal effect
Outline: as §1

[11] = Quantitative High-Throughput drug screen in 47 multiple myeloma cell lines against the NCATS MIPE library collection: KMS28BM_JCRB cell viability assay (AID 1919874); note: nearly all actives have a fitted effect of over 35% in size; note: potency is the fitted concentration of half-maximal effect
Outline: as §1

[12] = qHTS for identification of novel therapeutic agents for treatment of microphthalmiaassociated transcription factor (MiT) renal cell carcinoma (RCC) (AID 1963991); details: CellTiter-Glo, 48 h, stronger effect = lower value
Outline: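 Curves over 11 concentrations were fitted to CellTiter-Glo luminescence, scaled between empty wells (0%) and DMSO (100%) viability. Cells were UOK109, UOK124 and UOK145 TFE3-fusion RCC lines at 500/well, exposed 48 hours at 37 C.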

[13] = qHTS drug screen for cell cycle checkpoint inhibitors in PARPi-resistant BRCA-mutant ovarian cancer cell lines. (AID 1963452; calls by dose curve); details: PEO1/OlaR viability, CellTiter-Glo luminescence, 96 h, stronger effect = lower value
Outline: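 PEO1, PEO4 and PEO1/OlaR ovarian cancer cells, 600 per well, exposed 96 h at 37C to a dilution series. Viability read by CellTiter-Glo luminescence, normalized to DMSO and empty wells; activity summarized as Z-AUC.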

[14] = Quantitative High-Throughput drug screen in 47 multiple myeloma cell lines against the NCATS MIPE library collection: VP6_DJ cell viability assay (AID 1919867); note: nearly all actives have a fitted effect of over 40% in size; note: potency is the fitted concentration of half-maximal effect
Outline: as §1

[15] = Quantitative High-Throughput drug screen in 47 multiple myeloma cell lines against the NCATS MIPE library collection: PE2_PLB cell viability assay (AID 1919869); note: nearly all actives have a fitted effect of over 35% in size; note: potency is the fitted concentration of half-maximal effect
Outline: as §1

[16] = Quantitative High-Throughput drug screen in 47 multiple myeloma cell lines against the NCATS MIPE library collection: XG6_PLB cell viability assay (AID 1919865); note: potency is the fitted concentration of half-maximal effect; nearly all actives have a fitted effect of over 40% in size
Outline: as §1

[17] = TFE3-RCC UOK109 viability, measured here: UOK109 Z-AUC
[18] = TFE3-RCC viability, measured here: UOK124 Z-AUC
[19] = TFE3-RCC viability, measured here: UOK145 Z-AUC
[20] = measured here: PEO1 parental Z-AUC

C1=C2CCCN[C@H]2[C@@H]2C[C@H]1[C@@H]1CCCCN1C2
-0.0816: z-score [12, 17]
inactive: Potency [1] | Potency [2] | viability [3] 99.4% | Potency [4] | Potency [5] | Potency [6] | Potency [7] | Potency [8] | Potency [9] | Potency [10] | Potency [11]
0.304: z-score [12, 19]
0.828: z-score [12, 18]

Cc1c(C(=O)Nc2cccc(C(F)(F)F)c2)cc(-c2ccccc2)n1CCCN1CCOCC1
inactive: Z-AUC [13] -1.03
-0.727: Z-AUC [13, 20]
-1.05: Z-AUC ([13]; measured here: PEO4 Z-AUC)
active: Potency [1] 16.6 µM | Potency [2] 18.7 µM | Potency [3] 26.4 µM | Potency [4] 16.6 µM | Potency [6] 5.9 µM | Potency [8] 14.8 µM | Potency [10] 23.5 µM | Potency [11] 5.9 µM

COc1ccc2c(c[n+](C)c3c4cc5c(cc4ccc23)OCO5)c1OC
active: Potency [1] 2.09 µM | Potency [2] 9.35 µM | Potency [3] 5.9 µM | Potency [4] 5.9 µM | Potency [14] 2.96 µM | Potency [6] 5.26 µM | Potency [7] 7.43 µM | Potency [9] 9.35 µM | Potency [10] 3.32 µM | Potency [11] 2.96 µM
0.375: Z-AUC [13, 20]
inactive: Z-AUC [13] -0.492
0.195: Z-AUC ([13]; measured here: PEO4 Z-AUC)

CC(C)[C@]12O[C@@H]1[C@@H]1O[C@]13[C@]1(O[C@H]1C[C@@H]1C4=C(CC[C@@]13C)C(=O)OC4)[C@H]2O
-3.53: z-score [12, 19]
-3.26: z-score [12, 18]
-3.4: z-score [12, 17]
inactive: Potency [1] | Potency [2] | viability [3] -10.1% | Potency [4] | Potency [14] | Potency [6] | Potency [7] | Potency [9] | Potency [10] | Potency [11]

COc1cc2cc(c1Cl)N(C)C(=O)C[C@H](OC(=O)C(C)C)[C@]1(C)O[C@H]1[C@H](C)[C@@H]1C[C@@](O)(NC(=O)O1)[C@H](OC)C=CC=C(C)C2
-1.62: z-score [12, 19]
-3.1: z-score [12, 18]
-2.37: z-score [12, 17]
inactive: Potency [1] | Potency [2] | viability [3] 50.1% | Potency [4] | Potency [5] | Potency [6] | Potency [15] | Potency [7] | Potency [8] | Potency [9] | Potency [10] | Potency [11]

C[C@@H]1O[C@@H](O[C@@H]2C=C3CC[C@@H]4[C@@H](CC[C@]5(C)[C@H](c6ccc(=O)oc6)CC[C@@]45O)[C@@]3(C)CC2)[C@H](O)[C@H](O)[C@H]1O
active: Potency [1] 0.0132 µM | Potency [2] 0.0296 µM | Potency [3] 0.0235 µM | Potency [4] 0.0093 µM | Potency [16] 0.0166 µM | Potency [14] 0.0118 µM | Potency [15] 0.0264 µM | Potency [7] 0.0093 µM | Potency [9] 0.0093 µM | Potency [10] 0.0526 µM | Potency [11] 0.0083 µM
